# HTT cytoprotect: protects HTT-Q103 PC12 cells, measured by ATP; PC12 HTT-Q103 induced, cytoprotection, ATP luminescence, 40 h; Potency, µM (highest dose often 56.4 µM), for inactives: cytoprotection (ATP increase), most hits filed as activators; 230,000 tested, 0.14% active; AID 1471; also: potency is read from the fitted curve at half-maximal effect; % of control where 0% means no effect; nearly all actives have a fitted effect of over 45% in size
#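 Compounds were screened for protection of PC12 cells against cell death after tebufenozide induction (100 nM final) of mutant Huntingtin exon 1 (Q103) fused to GFP.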
# HTT aggregate: inhibitors of mutant huntingtin aggregate formation in PC12 cells; PC12 HttQ103-GFP aggregates, Acumen cytometry, 40 h; AID 1688; Potency, µM (top dose mostly 46.1 µM), for inactives: at the highest dose activity change, negative = inhibition, most hits filed as inhibitors; 220,000 tested, 1.1% active; also: potency is read from the fitted curve at half-maximal effect; % is scaled to controls: 0 for no effect and ±100 for the full control effect; nearly all actives have a fitted effect of over 60% in size
#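 PC12 cells stably carrying ecdysone-inducible HTT exon 1 Q103–GFP were induced with tebufenozide (100 nM final) and treated with library compounds in titration. GFP aggregates in lysates were counted by laser scanning cytometry.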
# NPSR antag: neuropeptide S receptor (human) antagonism, cAMP; CHO-NPSR cells, cAMP TR-FRET, antagonist mode; AID 1461; Q6W5P4; Potency, µM (doses to about 38.3 µM), inactives show top-dose activity change, negative = inhibition, hits mostly inhibitors; 220,000 tested, 1% active; also: potency is read from the fitted curve at half-maximal effect; % is scaled to controls: 0 for no effect and ±100 for the full control effect; nearly all actives have a fitted effect of over 50% in size
# Target sequence (Q6W5P4 whole entry, looked up): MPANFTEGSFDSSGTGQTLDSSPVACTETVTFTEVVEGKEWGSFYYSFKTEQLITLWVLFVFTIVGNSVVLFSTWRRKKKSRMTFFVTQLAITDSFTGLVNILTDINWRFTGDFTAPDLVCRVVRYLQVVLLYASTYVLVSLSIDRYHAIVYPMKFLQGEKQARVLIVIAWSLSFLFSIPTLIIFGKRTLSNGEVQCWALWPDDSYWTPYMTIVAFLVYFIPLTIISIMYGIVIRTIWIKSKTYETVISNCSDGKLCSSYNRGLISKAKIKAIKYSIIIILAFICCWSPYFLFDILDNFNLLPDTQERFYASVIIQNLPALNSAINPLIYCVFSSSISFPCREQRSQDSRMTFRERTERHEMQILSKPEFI
# IMPase Li cell: membrane-permeable IMPase blocker, potentiated with lithium. CHO-M1 cells, IP1 TR-FRET (IP-One), carbachol + lithium. Potency, µM (series often up to 59.4 µM), for inactives: top-dose activity, negative = IMPase inhibition, most hits filed as inhibitors. 210,000 tested, 0.35% active. AID 1457;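 also: IP1 builds up when IMPase is blocked and the TR-FRET signal falls; potency is read from the fitted curve at half-maximal effect; plate controls were basal vehicle for no effect and high inhibitor control for full effect; nearly all actives have a fitted effect of over 50% in size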
#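 Concentration–response in CHO-M1 cells, lithium-potentiated; 30 min at 37C. IP1 detected by competitive TR-FRET after 10 min lysis at RT. Hill-fitted AC50.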
# IMPase inh: cell-permeable inhibitors of inositol monophosphatase (IMPase) | P97697 | CHO-M1 cells, IP1 accumulation, HTRF TR-FRET ratio | inhibition (IP1 accumulation), % at 46.1 µM | 120,000 tested, under 10 active | AID 901; active = well fitted curve in the direction sought with a large enough effect in the signal ratio, not every such curve was filed as active; inconclusive = small, poorly fitted or top-dose-only effect, or a change in a side signal; inactive = no such curve, though single readings can be large or run the other way; the % refers to the signal ratio;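 also: cells stimulated with carbachol in lithium chloride buffer; plate controls were DMSO basal wells for no effect and reference inhibitor wells for full effect; higher means more IMPase inhibition seen as more IP1 and lower FRET ratio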
#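 CHO-M1, 2000 cells/well, cultured 16–30 h; cpd up to 46 uM; carbachol (50 uM solution, stimulation buffer w/ 50 mM LiCl, pH 7.4), 30 min 37C; IP-One TR-FRET, 10 min RT; Ex 320/Em 665, 620; Hill-fit AC50.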
# PNC assembly inh: inhibitors of perinucleolar compartment assembly; PC3M PTB-GFP, PNC prevalence imaging, 16 h; stronger effect = lower value; activity change (PNC), negative = inhibition, % at 10 µM; 140,000 tested, 3.1% active; AID 2417;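 active = readout at or below -70, meaning at least 70% loss of cells showing the perinucleolar compartment, a nuclear body marking cancer cells; inconclusive = readout between -30 and a set limit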;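 also: plate controls were DMSO wells for no effect and camptothecin positive control wells for full effect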
#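 PC3M cells stably expressing PTB-GFP, 750–1000 cells/well, treated 16 h at 37 °C with compound (23 nl of library stock), in duplicate. After paraformaldehyde fixation and Hoechst stain, imaged at 20x; PNC prevalence scored by image analysis.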
# Active calls of the source: *; u = inconclusive; x = not tested or not shown; [ ] = another dose, or the depositor's remark. Rows were chosen to be rich in hits. Some 3.4% of all compounds tested hit in one or more screens of this group. Unless noted, calls follow the shape of the dose curve; as a rule, active = well fitted curve in the direction sought with a large enough effect; inconclusive = small, poorly fitted or top-dose-only effect, or another doubt; inactive = no such curve, though single readings can be large; an effect the other way counts as inactive or inconclusive.
SMILES,HTT cytoprotect,HTT aggregate,NPSR antag,IMPase Li cell,IMPase inh,PNC assembly inh
O=S(=O)(Nc1ccc(-n2cccc2)cc1)c1ccc(Cl)c(Cl)c1,-19%[10 µM],-6%[9.22 µM],15%,x,x,x
COc1cccc(NC(=O)C2CCCN(S(=O)(=O)c3cccc4nonc34)C2)c1 (stereo not drawn),-40%,-5%,-5%,-2%,4,x
CCOC(=O)C1CCCN(C(=S)Nc2ccc(F)cc2)C1 (stereo not drawn),-69%,-4%,-3%,2%,x,x
CSc1nc(N)nc(SCCS(=O)(=O)c2ccc(Cl)cc2)c1C#N,-13%[0.074 µM],10µM*,u,14%,14,223
CC(C)CNC(=O)c1cc(-c2ccco2)on1,7%,u,-16%[46.1 µM],-2%[38.3 µM],-3,87
O=C(Cc1ccc(S(=O)(=O)N2CCCCC2)s1)Nc1ccc(F)c(F)c1,x,4%,-24%,4%,x,-86*
COc1ccc(/C=N/NC(=S)NC2CCS(=O)(=O)C2)cc1OC (stereo not drawn),-21%,27%,-11%[46.1 µM],10%[38.3 µM],-1,-100*
Cn1cc(Br)c(C(=O)N/N=C/c2cccc(OC3CSC3)c2)n1,x,-3%,-3%,20%,x,41
O=C(N/N=C\c1ccc([N+](=O)[O-])s1)c1cncc(Br)c1,-26%[10 µM],u,-6%,1%,x,-102*
COc1ccccc1OCC(=O)/C=C1/N(C)c2ccccc2C1(C)C,-158%,u,-22%,26%,x,x
CCOC(=O)C1CCc2sc(N)c(C#N)c21 (stereo not drawn),-7%,0%,-9%[46.1 µM],15%[38.3 µM],3,-135*
Cc1ccc(-n2c(C)cc(C(=O)CSc3nncs3)c2C)cc1,-114%,10µM*,-28%[46.1 µM],10%[38.3 µM],11,u
COc1ccc(/C=C(/NC(=O)c2cccc([N+](=O)[O-])c2)C(=O)O)cc1,1%,0%,12%,-9%,x,x
CNc1ncncc1-c1ccc(C(=O)N(C)C)cc1,-11%,x,x,2%,x,x
O=C1c2ccccc2C(Nc2ccc(S(=O)(=O)N3CCOCC3)cc2)N1c1ccccn1 (stereo not drawn),-16%,-14%,-7%[46.1 µM],5%[38.3 µM],4,-15
CC(=O)OCC1OC(Oc2cc(OC(C)=O)c3c(=O)cc(-c4ccc(OC(C)=O)c(OC(C)=O)c4)oc3c2)C(OC(C)=O)C(OC(C)=O)C1OC(C)=O (stereo not drawn),13%[1.9 µM],x,x,9%,3,x
Cc1ccc(NC2=NCC(=O)N2Cc2ccc3c(c2)OCO3)c(C)c1,-12%[10 µM],4%,-13%[46.1 µM],12%[38.3 µM],-7,-100*
COc1cccc(NC(=S)N(CCCN2CCOCC2)C(C)c2cc3ccccc3o2)c1 (stereo not drawn),-22%,-16%,-41%,12%,x,x
C=C1c2cccc(O)c2C(O)=C2C(=O)[C@@]3(O)C(O)=C(C(N)=O)C(=O)[C@@H](N(C)C)[C@@H]3[C@@H](O)[C@H]12,5%[40.3 µM],14%[20.6 µM],x,-3%,-1[20.6 µM],x
FC(F)(F)c1nc(SCc2ccc(Cl)cc2)n[nH]1,3%[10 µM],x,x,3%,x,x
Cc1ccc(/C=C(\C#N)C(=O)Nc2cccc(Br)c2)o1,x,x,x,x,-16,x
C=C(C)CN1CCN(S(=O)(=O)c2ccc(C)c(N(C)S(=O)(=O)c3ccc(C)cc3)c2C)CC1,-44%[10 µM],u,-37%,14%,x,-27
COc1ccc(NC(=O)N2CC3(CCN(C(=O)c4c(C)noc4C)CC3)C2)cc1,1%,x,x,11%,x,x
CC(C)=NO[C@@H](C)c1cc(-c2c(C)cc(C)cc2C)no1,1%[10 µM],x,x,x,x,x
Nc1nc2c(ncn2[C@@H]2O[C@H](COP(=O)(O)OP(=O)(O)O)[C@@H](O)[C@H]2O)c(=O)[nH]1,u,x,x,0%,x,x
COc1ccc(CN2C(=O)/C(=C/c3ccc(-c4ccc(Cl)c(C(=O)O)c4)o3)SC2=S)cc1,-22%,7%,6.3µM*,13%,x,x
CC(C)NC(=O)CSc1nncn1-c1ccccc1,6%,-7%[9.22 µM],-11%[46.1 µM],4%[38.3 µM],2,-97*
c1ccc(CSc2ncnc3c2cnn3Cc2ccccc2)cc1,-9%,-21%,-20%[46.1 µM],26%[38.3 µM],11,-112*
Cc1cc(SCC(=O)Nc2nsc(-c3ccc(C(C)(C)C)cc3)n2)nc2ccccc12,x,x,x,x,6,x
CCC1CCCCN1S(=O)(=O)c1ccc(NC(=O)c2cccs2)cc1 (stereo not drawn),32%[10 µM],-22%,4%[46.1 µM],5%,19,-100*

# Bioassay records (PubChem)
